In PubChem BioAssay (Tox21):
A number with no mark means an inactive call. Records with an inconclusive call do not appear. A call without a number means that no potency is given here. The source made the active and inactive calls. Unless noted, calls follow the shape of the dose curve; as a rule, active = well fitted curve in the direction sought with a large enough effect in the repeat runs; inconclusive = weak or mixed curves; inactive = no such curve, though single readings can be large; an effect the other way counts as inactive or inconclusive.

Tests used:
[1] = target: Thyrotropin-releasing hormone receptor (Homo sapiens) (UniProt P34981); experiment: qHTS assay to identify small molecule agonists of the thyrotropin-releasing hormone receptor (TRHR) signaling pathway (AID 1346891; calls by dose curve;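 also: HEK293 cells expressing TRHR with calcium dye readout; series mostly up to about 58 µM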)
How it was run: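 Agonist-mode calcium mobilisation screen: TRHR-transfected HEK293 cells cultured overnight (18 h), dye-loaded for 2 h at 37 °C, exposed to compounds, and monitored by fluorescence for 3 min.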

[2] = Human pregnane X receptor (PXR) small molecule agonists, qHTS cell viability counter screen (AID 1346977); also: nearly all actives have a fitted effect of over 50% in size; also: potency is read from the fitted curve at half-maximal effect
How it was run: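 Measures live-cell protease fluorescence (CellTiter-Fluor) in PXR-Luc HepG2 cells treated 24hr with compounds at 37C. Cells had 5hr to attach before pin transfer of DMSO solutions.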

[3] = Caspase-3/7 induction in HepG2 cells by small molecules, qHTS assay (AID 1346978); also: nearly all actives have a fitted effect of over 15% in size; also: potency is read from the fitted curve at half-maximal effect
How it was run: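 Caspase-3/7 induction was measured by Caspase-Glo 3/7 luminescence (30 min, room temperature) after a 17 hr compound exposure of wild-type HepG2 cells seeded at 2,000 per well and pre-incubated 5 hr.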

[4] = Caspase-3/7 induction in CHO-K1 cells by small molecules, qHTS cell viability counter screen (AID 1346979); also: nearly all actives have a fitted effect of over 35% in size; also: potency is read from the fitted curve at half-maximal effect
How it was run: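 In the same wells as the caspase read, viability of compound-treated wild-type CHO-K1 cells was assessed using CellTiter-Fluor, added after 16hr at 37C and measured by fluorescence following 1hr further incubation.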

[5] = Caspase-3/7 induction in CHO-K1 cells by small molecules, qHTS assay (AID 1346980); also: nearly all actives have a fitted effect of over 15% in size; also: potency is read from the fitted curve at half-maximal effect
How it was run: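 Luminescent Caspase-Glo 3/7 read (30min, room temperature) quantified apoptosis induction. Cells were wild-type CHO-K1, treated with compound for 17hr at 37 C and 5% CO2.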

[6] = Caspase-3/7 induction in HepG2 cells by small molecules, qHTS cell viability counter screen (AID 1346981); also: nearly all actives have a fitted effect of over 30% in size; also: potency is read from the fitted curve at half-maximal effect
How it was run: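 Fluorescence read-out of live-cell protease activity (CellTiter-Fluor) after 1 hr with reagent. This was measured in the same wells as the caspase-3/7 luminescence, on HepG2 cells exposed to DMSO-dissolved compounds for 16 hr at 37 C.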

[7] = target: Nuclear receptor subfamily 1 group I member 2 (Homo sapiens) (UniProt O75469); experiment: Human pregnane X receptor (PXR) small molecule agonists, qHTS assay (AID 1346982); also: nearly all actives have a fitted effect of over 35% in size; also: potency is read from the fitted curve at half-maximal effect
How it was run: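 HepG2 PXR-Luc reporter line, 5% charcoal-stripped FBS; 5 hr pre-incubation, compound (DMSO) 24 hr at 37 C/5% CO2; ONE-Glo 30 min RT; luminescence read-out.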

[8] = target: Nuclear receptor subfamily 1 group I member 2 (Rattus norvegicus) (UniProt Q9R1A7); experiment: Rat pregnane X receptor (rPXR) activation by small molecules, qHTS assay (AID 1346983); details: rPXR luciferase reporter cells, One-Glo luminescence, 24 h; max activation: active compounds read high; also: nearly all actives have a fitted effect of over 20% in size
How it was run: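 Luminescent readout (One-Glo luciferase, 30 min room temperature) followed 24 hr compound treatment at 37 C of rPXR cells plated 2,000 per well and preincubated 5hr; qHTS format with compounds delivered in DMSO.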

[9] = target: Nuclear receptor subfamily 1 group I member 2 (Homo sapiens) (UniProt O75469); experiment: Human pregnane X receptor (PXR) activation by small molecules, qHTS assay (AID 1346985); also: nearly all actives have a fitted effect of over 40% in size; also: potency is read from the fitted curve at half-maximal effect
How it was run: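 DPX-2 cells (HepG2 co-transfected with a PXR response element and a CYP3A4-promoter luciferase construct) were seeded at 2,000 per well, rested 5 hr at 37C, then exposed to DMSO-dissolved compounds for 24 hr. Activation was read as luciferase luminescence.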

Nuclear receptor subfamily 1 group I member 2 (Homo sapiens), sequence (O75469 whole entry, looked up): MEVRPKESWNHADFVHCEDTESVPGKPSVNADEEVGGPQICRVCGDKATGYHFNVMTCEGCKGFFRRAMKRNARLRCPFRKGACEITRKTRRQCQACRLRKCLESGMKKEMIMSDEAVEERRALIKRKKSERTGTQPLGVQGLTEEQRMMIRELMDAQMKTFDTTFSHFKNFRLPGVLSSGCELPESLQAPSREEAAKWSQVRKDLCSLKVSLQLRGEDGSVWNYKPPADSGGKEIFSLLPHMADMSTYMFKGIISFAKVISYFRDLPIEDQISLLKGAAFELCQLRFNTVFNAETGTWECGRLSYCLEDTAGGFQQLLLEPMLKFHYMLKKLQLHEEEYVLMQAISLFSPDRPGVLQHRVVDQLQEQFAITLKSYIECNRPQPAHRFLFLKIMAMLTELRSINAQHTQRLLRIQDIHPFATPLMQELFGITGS
Thyrotropin-releasing hormone receptor (Homo sapiens), sequence (P34981 whole entry, looked up): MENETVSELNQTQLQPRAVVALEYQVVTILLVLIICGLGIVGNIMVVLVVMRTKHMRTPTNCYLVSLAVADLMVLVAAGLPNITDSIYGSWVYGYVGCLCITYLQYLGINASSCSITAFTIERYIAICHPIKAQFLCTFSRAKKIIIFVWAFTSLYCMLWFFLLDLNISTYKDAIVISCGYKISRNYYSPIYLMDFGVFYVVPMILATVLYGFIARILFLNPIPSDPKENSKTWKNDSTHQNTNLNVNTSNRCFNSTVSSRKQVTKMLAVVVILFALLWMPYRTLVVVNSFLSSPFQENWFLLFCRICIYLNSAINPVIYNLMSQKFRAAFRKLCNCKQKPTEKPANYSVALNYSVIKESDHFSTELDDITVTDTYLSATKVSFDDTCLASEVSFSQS
Nuclear receptor subfamily 1 group I member 2 (Rattus norvegicus), sequence (Q9R1A7 whole entry, looked up): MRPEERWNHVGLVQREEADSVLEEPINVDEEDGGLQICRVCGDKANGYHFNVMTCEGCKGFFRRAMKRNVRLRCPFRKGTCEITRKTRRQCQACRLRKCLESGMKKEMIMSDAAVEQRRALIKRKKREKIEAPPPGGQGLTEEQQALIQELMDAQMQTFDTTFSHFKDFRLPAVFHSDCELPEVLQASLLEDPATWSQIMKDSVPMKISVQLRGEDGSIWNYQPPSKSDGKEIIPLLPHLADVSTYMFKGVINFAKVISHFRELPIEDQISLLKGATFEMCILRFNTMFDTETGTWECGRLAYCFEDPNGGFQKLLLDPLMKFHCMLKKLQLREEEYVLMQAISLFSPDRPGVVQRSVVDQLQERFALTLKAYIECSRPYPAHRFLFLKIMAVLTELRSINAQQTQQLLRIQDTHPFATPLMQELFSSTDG

Row | Structure (SMILES) | Potency [1] | Potency [2] | Potency [3] | Potency [4] | Potency [5] | Potency [6] | Potency [7] | max activation [8] | Potency [9]
1 | Cc1cc(C)cc(N)c1 | inactive | inactive | inactive | inactive | inactive | inactive | 61.9 µM (active) | – | –
2 | O=C(Nc1cccc2c(=O)cc(-c3nn[nH]n3)oc12)c1ccc(OCCCCc2ccccc2)cc1 | inactive | inactive | inactive | inactive | inactive | inactive | inactive | – | –
3 | Cc1c(C)c2c(c(C)c1OC(=O)CCC(=O)OCCO)CC[C@@](C)(CCC[C@H](C)CCC[C@H](C)CCCC(C)C)O2 | inactive | inactive | inactive | inactive | inactive | inactive | inactive | – | –
4 | CNC(=O)c1cnn(-c2nc(N)c3ncn([C@@H]4O[C@H](CO)[C@@H](O)[C@H]4O)c3n2)c1 | inactive | inactive | inactive | inactive | inactive | inactive | inactive | – | –
5 | O=C(O)CCCCCCCCCCCBr | inactive | inactive | inactive | inactive | inactive | inactive | inactive | – | –
6 | CCC=CC#N | inactive | inactive | inactive | inactive | inactive | inactive | – | – | –
7 | Cc1ccc(C(C)(C)O)cc1 | inactive | inactive | inactive | inactive | inactive | inactive | inactive | – | –
8 | O=c1[nH]ncc2ccccc12 | inactive | inactive | inactive | inactive | inactive | inactive | inactive | – | –
9 | OCCOCC#CCOCCO | inactive | inactive | inactive | inactive | inactive | inactive | inactive | – | –
10 | CC(C)=CCC/C(C)=C/CC/C(C)=C/C(=O)OCC(=O)[C@@]1(O)CC[C@H]2[C@@H]3CCC4=CC(=O)C=C[C@]4(C)[C@H]3[C@@H](O)C[C@@]21C | inactive | inactive | inactive | 18.8 µM (active) | inactive | – | – | – | –
11 | NC(=O)c1ccncc1 | inactive | inactive | inactive | inactive | inactive | inactive | – | – | –
12 | Cc1ccccc1S | inactive | inactive | inactive | inactive | inactive | inactive | – | – | –
13 | COC(=O)CS | inactive | inactive | inactive | inactive | inactive | – | – | – | –
14 | CC=C(Cl)Cl | inactive | inactive | inactive | inactive | inactive | inactive | – | – | –
15 | CCCCCCCCCI | inactive | inactive | inactive | inactive | inactive | inactive | inactive | – | –
16 | O=C(OC(=O)c1ccccc1)c1ccccc1 | inactive | inactive | inactive | inactive | inactive | inactive | inactive | – | –
17 | CC1=C(Br)C(=O)C(Br)=C/C1=C(/c1ccccc1S(=O)(=O)O)c1cc(Br)c(O)c(Br)c1C | inactive | 20.8 µM (active) | inactive | 18.6 µM (active) | inactive | 37 µM (active) | – | – | –
18 | CCCCCC[C@@H](O)C/C=C\CCCCCCCC(=O)O | inactive | inactive | inactive | inactive | inactive | inactive | inactive | – | –
19 | C1COC1 | inactive | inactive | inactive | inactive | inactive | inactive | – | – | –

Row | Structure (SMILES) | Potency [1] | Potency [2] | Potency [3] | Potency [4] | Potency [5] | Potency [6] | Potency [7] | max activation [8] | Potency [9]
20 | C=C1C[C@@]23CC[C@H]4[C@@](C)(CCC[C@@]4(C)C(=O)O[C@@H]4O[C@H](CO)[C@@H](O)[C@H](O)[C@H]4O)[C@@H]2CC[C@]1(O[C@@H]1O[C@H](CO)[C@@H](O)[C@H](O[C@@H]2O[C@H](CO)[C@@H](O)[C@H](O)[C@H]2O)[C@H]1O[C@@H]1O[C@H](CO)[C@@H](O)[C@H](O)[C@H]1O)C3 | inactive | inactive | inactive | inactive | inactive | inactive | inactive | – | –
21 | Oc1c(I)cc(I)c2cccnc12 | inactive | inactive | inactive | – | – | – | – | – | –
22 | Cc1ccco1 | inactive | inactive | inactive | inactive | inactive | – | – | – | –
23 | CCCCC(CC)CN (configuration not stated) | inactive | inactive | inactive | inactive | – | – | – | – | –
24 | CC(CO)CO | inactive | inactive | inactive | inactive | inactive | inactive | inactive | – | –
25 | NCCNCCO | inactive | inactive | inactive | inactive | inactive | inactive | inactive | – | –
26 | Cc1ccc(CO)cc1 | inactive | inactive | inactive | inactive | inactive | inactive | inactive | – | –
27 | CC(C)C=O | inactive | inactive | inactive | inactive | inactive | inactive | – | – | –
28 | C=CC(C)(CCC=C(C)C)OC(=O)CC(C)C (configuration not stated) | inactive | inactive | inactive | inactive | inactive | inactive | inactive | – | –
29 | CC(=O)Nc1cc(S(=O)(=O)O)cc2cc(S(=O)(=O)O)c(N=Nc3ccccc3)c(O)c12 | inactive | 21.7 µM (active) | inactive | 27.3 µM (active) | inactive | 24.3 µM (active) | inactive | – | –
30 | CCC(=O)OC | inactive | inactive | inactive | inactive | inactive | inactive | inactive | – | –
31 | Cc1ccccc1N=C(N)Nc1ccccc1C | inactive | inactive | inactive | inactive | inactive | inactive | – | – | –
32 | CCC(OCCCOC)OC(C)=O (configuration not stated) | inactive | inactive | inactive | inactive | inactive | – | – | – | –
33 | CC(C)C(O)(c1ccc(OC(F)(F)F)cc1)c1cncnc1 (configuration not stated) | inactive | inactive | inactive | inactive | inactive | inactive | – | – | –
34 | O=[N+]([O-])c1ccc(Nc2ccc(Nc3ccccc3)c(S(=O)(=O)O)c2)c([N+](=O)[O-])c1 | inactive | 68.6 µM (active) | inactive | 54.5 µM (active) | inactive | 61.1 µM (active) | – | – | –
35 | C1C[C@@H]2[C@H]3CC[C@H](C3)[C@@H]2C1 | inactive | inactive | inactive | inactive | inactive | inactive | inactive | – | –
36 | CC1CC(OC(=O)C(O)c2ccccc2)CC(C)(C)N1C (configuration not stated) | inactive | inactive | inactive | inactive | inactive | inactive | – | – | –
37 | C=C(C)CCCC(C)CCO (configuration not stated) | inactive | inactive | inactive | inactive | inactive | inactive | – | – | –
38 | O=C1Cc2cc(Cl)ccc2N1 | inactive | inactive | inactive | inactive | inactive | inactive | inactive | – | –

Row | Structure (SMILES) | Potency [1] | Potency [2] | Potency [3] | Potency [4] | Potency [5] | Potency [6] | Potency [7] | max activation [8] | Potency [9]
39 | Cc1ccc(OC(=O)c2ccccc2O)cc1 | inactive | inactive | inactive | inactive | inactive | inactive | inactive | – | –
40 | CCC1(CO)COCOC1 | inactive | inactive | inactive | inactive | inactive | inactive | – | – | –
41 | Nc1cccc2c1CN(C1CCC(=O)NC1=O)C2=O (configuration not stated) | inactive | inactive | inactive | inactive | inactive | inactive | inactive | -1% | inactive
42 | CC/C=C1/OC(=O)c2ccccc21 | inactive | inactive | inactive | inactive | inactive | inactive | inactive | – | –
43 | O=C1C(=O)c2ccccc2C(O)=C1C1CCC(c2ccc(Cl)cc2)CC1 (configuration not stated) | inactive | 11.9 µM (active) | inactive | 16.8 µM (active) | – | – | – | 0.127% | inactive
44 | CCOC(C)=O | inactive | inactive | inactive | inactive | – | – | inactive | -1.67% | inactive
45 | c1ccc2c(c1)CCc1ccccc1N2 | inactive | inactive | inactive | inactive | – | inactive | – | – | –
46 | CCOC(=O)/C=C/C(=O)OCC | inactive | inactive | inactive | – | inactive | inactive | – | – | –
47 | CCC(C)(C)OC | inactive | inactive | inactive | – | inactive | – | – | – | –
48 | CC1(C)[C@@H](OC(=O)CCC(=O)O)CC[C@]2(C)[C@H]3C(=O)C=C4[C@@H]5C[C@@](C)(C(=O)O)CC[C@]5(C)CC[C@@]4(C)[C@]3(C)CC[C@@H]12 | inactive | inactive | inactive | inactive | inactive | inactive | – | -0.478% | –
49 | O=C(O)c1ccc(OCCCOc2ccc(C(=O)O)cc2)cc1 | inactive | inactive | inactive | inactive | – | inactive | inactive | -2.11% | inactive
50 | CC(C)C[C@H](NC(=O)[C@H](CCc1ccccc1)NC(=O)CN1CCOCC1)C(=O)N[C@@H](Cc1ccccc1)C(=O)N[C@@H](CC(C)C)C(=O)[C@@]1(C)CO1 | inactive | 0.075 µM (active) | 266 nM (active) | 0.0944 µM (active) | 47.3 nM (active) | – | 0.0376 µM (active) | – | –
51 | CN(C)CCN1C(=O)c2ccccc2N(C)c2ccccc21 | inactive | inactive | inactive | inactive | inactive | – | – | 5.5% | –
52 | C=CC(=O)OCC1CC2CC1C1CCC(COC(=O)C=C)C21 (configuration not stated) | inactive | inactive | inactive | 48.6 µM (active) | – | inactive | 34.4 µM (active) | – | –
53 | CN1CCCC(n2nc(Cc3ccc(Cl)cc3)c3ccccc3c2=O)CC1 (configuration not stated) | inactive | 13.3 µM (active) | inactive | 29.8 µM (active) | inactive | 26.6 µM (active) | 5.31 µM (active) | -1.86% | 20 µM (active)
54 | O=C(O)CCc1nc(-c2ccccc2)c(-c2ccccc2)o1 | inactive | inactive | inactive | inactive | inactive | – | – | -4.22% | inactive
55 | C(=C\c1ccccc1)/c1ccccc1 | inactive | inactive | inactive | inactive | inactive | inactive | inactive | – | –
56 | Nc1ccc(N=Nc2ccccc2)c(N)c1 | inactive | 33.6 µM (active) | inactive | 59.8 µM (active) | inactive | – | 1.69 µM (active) | – | –
